An excerpt weighted towards active compounds, which were near 4.5% of everything screened.
Mdm2-MdmX inh – disrupts the human Mdm2-MdmX interaction; inhibition, % at 8 µM; SaOS-2 split-luciferase Mdm2/MdmX complementation, luminescence; AID 485346; 3% of 330,000 active;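 active means inhibition of at least 50% at 8 µM in the primary screen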
Target sequence (O15151 whole entry, looked up): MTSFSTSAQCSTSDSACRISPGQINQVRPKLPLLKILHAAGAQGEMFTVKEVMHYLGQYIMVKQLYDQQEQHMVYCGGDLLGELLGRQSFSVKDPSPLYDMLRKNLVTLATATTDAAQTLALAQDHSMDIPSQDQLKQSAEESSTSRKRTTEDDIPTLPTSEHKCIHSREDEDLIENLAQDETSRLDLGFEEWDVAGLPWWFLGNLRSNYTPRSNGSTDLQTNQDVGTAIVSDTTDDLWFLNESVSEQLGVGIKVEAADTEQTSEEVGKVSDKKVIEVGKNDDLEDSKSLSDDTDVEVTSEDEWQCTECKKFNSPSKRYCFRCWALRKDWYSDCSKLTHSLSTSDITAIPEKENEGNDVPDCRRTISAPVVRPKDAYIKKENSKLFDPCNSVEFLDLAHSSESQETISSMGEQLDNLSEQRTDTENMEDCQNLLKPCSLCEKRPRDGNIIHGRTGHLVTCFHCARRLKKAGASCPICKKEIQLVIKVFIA
Target sequence (Q00987 whole entry, looked up): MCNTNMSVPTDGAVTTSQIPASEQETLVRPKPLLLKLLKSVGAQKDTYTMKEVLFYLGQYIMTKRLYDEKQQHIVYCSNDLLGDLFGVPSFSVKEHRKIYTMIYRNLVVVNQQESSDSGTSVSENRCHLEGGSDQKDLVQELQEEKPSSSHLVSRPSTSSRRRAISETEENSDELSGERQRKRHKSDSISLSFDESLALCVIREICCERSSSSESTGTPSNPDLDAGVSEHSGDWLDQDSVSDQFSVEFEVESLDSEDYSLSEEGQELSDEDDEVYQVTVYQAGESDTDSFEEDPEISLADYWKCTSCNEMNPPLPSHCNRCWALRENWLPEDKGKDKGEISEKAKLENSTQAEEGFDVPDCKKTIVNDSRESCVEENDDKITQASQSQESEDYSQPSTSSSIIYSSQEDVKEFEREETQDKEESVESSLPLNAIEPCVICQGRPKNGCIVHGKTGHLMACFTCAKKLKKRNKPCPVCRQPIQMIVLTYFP
697 NFkB inh – inhibitors of the PMA/ionomycin-induced NF-kB reporter in 697 B cells. 0.33% of 330,000 active. inhibition, % at 4 µM. 697 B-cell NF-kB luciferase reporter, 16 h. AID 435022; in the data active means inhibition above about 35%
Jurkat NFkB inh – inhibitors of the PMA/ionomycin-induced NF-kB reporter in Jurkat cells | PMA/ionomycin-induced NF-kB luciferase reporter, luminescence | inhibition, % at 4 µM | 0.53% of 330,000 active | AID 435003; in the data active means inhibition above about 50%
Gli-Sufu antag – blocks Gli-Sufu signaling in a luciferase reporter; Sufu-KO-LIGHT fibroblasts, Gli luciferase reporter luminescence; inhibition, % at 5 µM; 0.74% of 340,000 active; AID 588413;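 active means inhibition above about 55%, limit read from the data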
aSyn 5UTR inh – MLPCN primary screen, SNCA 5' untranslated region | AID 1813 | 0.82% of 300,000 active | inhibition, % (tested at 7.5 µM) | alpha-synuclein 5'UTR reporter, inhibitor activity; in the data active means inhibition above about 60%; inconclusive means no clear call, values can overlap the other calls;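 further: H4 neuroglioblastoma cells stably carrying SNCA 5'UTR luciferase fusion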
CSC inhib – cancer stem cell inhibition | cancer stem cell-like cells viability, luminescence | inhibition, % at 7.5 µM | 1.1% of 300,000 active; in the data active means inhibition above about 75%; inconclusive means no clear call, values can overlap the other calls; tested in HMLE shEcad cells
Mdm2 MdmX conf – human Mdm2/MdmX binding inhibition, confirmed. shares compounds with Mdm2-MdmX inh. luminescent assay. inhibition, % at 8 µM. 55% of 10,000 active. AID 489028; in the data active means inhibition above about 40%
Full FLuc ctr – inhibits full-length luciferase, flagging false Mdm2/MdmX hits. shares compounds with Mdm2-MdmX inh. SaOS-2 full-length luciferase counterscreen, luminescence. inhibition, % at 8 µM. 77% of 6,200 active. AID 504607;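 active means mean inhibition at 8 µM reaching about 37%, which flags the compound as non-specific, limit read from the data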;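 further: p53-null SaOS-2 cells with luciferase driven by a doxycycline-inducible promoter; compound on cells about two nights before reading with doxycycline added after day one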
Each line names hits and unclear results; the compound was inactive in the other large screens (follow-up assays come after a bar, where shown).

CCOC(=O)CSc1nc2cc(C(=O)NCc3ccco3)ccc2c(=O)n1-c1ccc(F)cc1	Mdm2-MdmX inh 71.1 | Mdm2 MdmX conf inactive | Full FLuc ctr 83.1
COCCN(C(=O)COc1ccccc1C#N)c1c(N)n(Cc2ccccc2)c(=O)[nH]c1=O	none
CCn1c(CSc2nc3ccccc3s2)nc2ccccc21	none
COc1ccc(C(=O)COc2ccc(F)cc2)c(O)c1C	none
CCCCOc1ccc(C(=O)C(CN2CCOCC2)c2ccccc2)cc1 (centres undefined)	Mdm2-MdmX inh 94, CSC inhib 111 | Mdm2 MdmX conf 74 | Full FLuc ctr inactive
COc1ccccc1C(CCNCc1ccccc1)c1ccc(OC(C)C)cc1 (centres undefined)	Mdm2-MdmX inh 61 | Mdm2 MdmX conf inactive
O=C(CN1CCCCC1)Nc1ccc(NC(=O)c2ccc(Cl)cc2)cc1Cl	Mdm2-MdmX inh 57 | Mdm2 MdmX conf inactive
CC(C)(C)OC(=O)NNC(=O)Nc1ccccc1C(F)(F)F	none
Cc1csc(NC(=O)Cc2coc3cc(C)c(C(C)C)cc23)n1	Mdm2-MdmX inh 80 (no result: CSC inhib) | Mdm2 MdmX conf 69 | Full FLuc ctr 57
Cc1ccc(-c2cc(C(=O)O)c3ccccc3n2)c(C)c1	none
O=C(NC(=O)N1CCN(c2ccc([N+](=O)[O-])cn2)CC1)c1c(Cl)cccc1Cl	none
O=C(Cn1ccc2ccccc2c1=O)NCCC(=O)NC1CCN(Cc2ccccc2)CC1	none
COc1ccc(CN2C(=O)c3ccccc3C2=O)cc1C(=O)Nc1ccccc1N1CCOCC1	none
Cc1ccc(SCC(=O)OCC(=O)NCc2cccs2)cc1C	none
CCOC(=O)c1c(NC(=O)C2=C(C)NC(=S)NC2c2ccc(CC)cc2)sc(C)c1C (centres undefined)	Mdm2-MdmX inh 64.0 (no result: Gli-Sufu antag) | Mdm2 MdmX conf inactive
CCOCC(=O)Nc1cc(C)on1	none
COc1cc2ccccc2cc1C(=O)N(CCN(C)C)c1nc2ccc(C)cc2s1	Mdm2-MdmX inh 68.2 | Mdm2 MdmX conf 56.0 | Full FLuc ctr 44.7
Cc1nc(Nc2ccc(C(=O)O)cc2)nc(Nc2ccc(C(=O)O)cc2)c1[N+](=O)[O-]	none
Cc1cc(C)n2c(SCC(C)C)nnc2n1	none
CCOC(=O)C1CCCN(c2ccc(NC(=O)c3snc4c(=O)[nH]c(C)nc34)cc2)C1 (centres undefined)	Mdm2-MdmX inh 70 | Mdm2 MdmX conf 41 | Full FLuc ctr 88
Cc1cccc(CCNC(=O)Cn2ncc3c([nH]c4ccccc43)c2=O)c1	none
CCOc1ccc(C(=O)/C=C/Nc2ccc(S(=O)(=O)N=C(N)N)cc2)cc1	Mdm2-MdmX inh 74 | Mdm2 MdmX conf inactive
CSc1ncc2[nH]c(C(O)c3ccccc3)nc2n1 (centres undefined)	none (no result: Mdm2-MdmX inh, 697 NFkB inh, Jurkat NFkB inh, aSyn 5UTR inh, CSC inhib)
O=C1CCC(C2CCc3cc(O)ccc3C2)C1 (centres undefined)	none (no result: Mdm2-MdmX inh, 697 NFkB inh, Jurkat NFkB inh, aSyn 5UTR inh, CSC inhib)
O=C(CN1C(=O)S/C(=C\C=C\c2ccccc2)C1=O)Nc1cccc(O)c1	Mdm2-MdmX inh 99.3, CSC inhib 93.0 | Mdm2 MdmX conf inactive
CCN1C(=O)/C(=C2/Sc3ccc(OC)cc3N2C)SC1=Nc1cccc(O)c1	Mdm2-MdmX inh 97 | Mdm2 MdmX conf inactive
COc1cc(-c2cc(C(=O)Nc3ccc(C)c(S(=O)(=O)N4CCOCC4)c3)c3ccccc3n2)cc(OC)c1OC	Mdm2-MdmX inh 52 (no result: aSyn 5UTR inh) | Mdm2 MdmX conf inactive | Full FLuc ctr 73
CCC(=O)N1CCN(c2ccc(NC(=O)c3ccco3)cc2Cl)CC1	none (no result: CSC inhib)
Cc1ccc(NC2=C/C(=N/S(=O)(=O)c3cccs3)c3ccccc3C2=O)cc1	Mdm2-MdmX inh 53, Gli-Sufu antag 60, CSC inhib active | Mdm2 MdmX conf 61 | Full FLuc ctr inactive
Cc1cccc(N/N=C(\C(N)=O)C2=NC(C)(C)Cc3ccccc32)c1	Mdm2-MdmX inh 58.5, aSyn 5UTR inh inconclusive, CSC inhib 76.3 | Mdm2 MdmX conf inactive
O=[N+]([O-])c1cccc(/C=N/Nc2cc(N3CCOCC3)ncn2)c1	Mdm2-MdmX inh 59 | Mdm2 MdmX conf inactive
CC(C)(C)NC(=O)CN(C(=O)c1snc(C(=O)NC2CCCCC2)c1N)c1ccc(F)cc1	none (no result: CSC inhib)
OCCN1CCN(CC(O)COc2ccc(Cl)cc2)CC1 (centres undefined)	none
CC(=O)C12CCCCC1CC1[C@@H]3CC(C)C4=CC(=O)CC[C@]4(C)C3CC[C@@]12C (some centres undefined)	Mdm2-MdmX inh 56 (no result: CSC inhib) | Mdm2 MdmX conf inactive
CCN1C(=NCc2ccco2)N[C@@H](c2cccc(C(F)(F)F)c2)C(C(=O)OC)=C1C	Mdm2-MdmX inh 56 (no result: aSyn 5UTR inh, CSC inhib) | Mdm2 MdmX conf inactive
COc1cccc(N(C(=O)Cn2nnc(-c3ccc(Cl)cc3)n2)C(C(=O)NCC2CCCO2)c2ccc(C)cc2)c1 (centres undefined)	Mdm2-MdmX inh 55.8 | Mdm2 MdmX conf inactive
O=C(CSc1nc2c(oc3ccccc32)c(=O)n1CC1CCCO1)NCc1ccc(F)cc1 (centres undefined)	none (no result: CSC inhib)
Cc1ccccc1CNS(=O)(=O)c1csc(C(N)=O)c1	none
Cc1nc(N)nc(Nc2ccc(Cl)cc2)c1Br	none
COc1ccccc1CCNC(=O)C(=O)NCC1OCCN1S(=O)(=O)c1ccc(C)cc1 (centres undefined)	none
CSc1cccc2sc(NC(=O)C3=COCCO3)nc12	none
O=C(OCn1ncc(Cl)c(Cl)c1=O)c1cccc(C(F)(F)F)c1	Mdm2-MdmX inh 82.4 | Mdm2 MdmX conf 100.2 | Full FLuc ctr 52.3
O=C(COC(=O)COc1ccccc1)NC1CCCC1	none (no result: aSyn 5UTR inh)
CC(C)Cc1ccc(CN2CCCC(NC(=O)c3cnc4ccccn4c3=O)C2)cc1 (centres undefined)	Mdm2-MdmX inh 60 | Mdm2 MdmX conf inactive
Cn1c(=O)c2c(nc(NCC3CCCC(CN)C3)n2Cc2ccc(Cl)cc2Cl)n(C)c1=O (centres undefined)	Mdm2-MdmX inh 58 | Mdm2 MdmX conf 42 | Full FLuc ctr 65
N=C1C(c2nc3ccccc3s2)=C(O)CN1NC(=O)c1ccccc1[N+](=O)[O-]	Mdm2-MdmX inh 54 | Mdm2 MdmX conf inactive
CCc1ccc(C(=O)Nc2nc3ccccc3[nH]2)cc1	Mdm2-MdmX inh 55.8, aSyn 5UTR inh 87.9 | Mdm2 MdmX conf 52.1 | Full FLuc ctr 72.4
Cc1ccccc1CCNC(=O)Cn1nc(C)c2c(C)n(-c3ccccc3)nc2c1=O	none
COC(=O)CC1c2ccccc2S(=O)(=O)N1Cc1ccccc1 (centres undefined)	none
CCCn1c(SCC(=O)Nc2sc(C)c(C)c2C#N)nnc1C(C)C	none

Source: PubChem BioAssay (several laboratories)
